Screens (PubChem BioAssay)
Anthrax LF inh2: anthrax lethal factor protease inhibition | multiplex microsphere protease cleavage assay, LF | inhibition, % at 10 µM | hit rate 0.12% among 360,000
Target sequence (P15917 whole entry, looked up): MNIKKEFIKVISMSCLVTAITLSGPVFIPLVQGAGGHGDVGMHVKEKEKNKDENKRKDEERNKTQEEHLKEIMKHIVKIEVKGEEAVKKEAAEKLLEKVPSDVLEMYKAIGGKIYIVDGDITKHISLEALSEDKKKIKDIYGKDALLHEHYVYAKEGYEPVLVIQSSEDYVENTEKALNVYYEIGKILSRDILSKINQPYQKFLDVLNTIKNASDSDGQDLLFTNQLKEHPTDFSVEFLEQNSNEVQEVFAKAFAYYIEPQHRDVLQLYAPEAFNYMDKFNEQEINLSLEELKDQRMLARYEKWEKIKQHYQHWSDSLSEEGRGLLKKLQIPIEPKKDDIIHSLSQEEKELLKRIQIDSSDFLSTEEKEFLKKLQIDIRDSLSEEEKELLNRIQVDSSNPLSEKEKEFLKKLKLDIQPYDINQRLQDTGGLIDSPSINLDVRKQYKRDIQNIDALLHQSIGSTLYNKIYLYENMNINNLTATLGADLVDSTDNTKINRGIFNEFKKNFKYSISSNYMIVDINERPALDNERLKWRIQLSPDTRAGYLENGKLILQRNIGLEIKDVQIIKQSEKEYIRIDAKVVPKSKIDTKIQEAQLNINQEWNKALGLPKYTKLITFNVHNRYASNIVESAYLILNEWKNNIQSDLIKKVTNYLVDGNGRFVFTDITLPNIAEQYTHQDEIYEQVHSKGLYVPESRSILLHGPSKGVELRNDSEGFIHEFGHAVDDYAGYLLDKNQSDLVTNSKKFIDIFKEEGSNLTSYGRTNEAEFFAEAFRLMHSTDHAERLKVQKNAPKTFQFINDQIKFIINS
BoNT F protease: BoNT F light chain protease inhibition | inhibition, % at 10 µM | hit rate 0.22% among 360,000 | Multiplex microsphere protease cleavage assay, flow cytometry | AID 588497; in the data active = inhibition above about 35%, passing the limit was not always enough; inconclusive = no clear call, values can overlap the other calls
MazEF act: increases E. coli MazEF RNase cleavage of RNA. AID 504720. P0AE70. FAM/BHQ RNA-DNA oligo cleavage fluorescence, 5 h. activation, % at 20 µM. hit rate 0.32% among 350,000; in the data active = activation above about 50%
BoNT-A LC inh2: BoNT A light chain protease inhibition; multiplex microsphere protease substrate cleavage, flow cytometry; inhibition, % at 10 µM; AID 588499; hit rate 0.17% among 360,000
SSB-PriA inh: blocks PriA binding to SSB C-terminal tail | inhibition, % at 33 µM | AID 1272365 | AlphaScreen SSBct-PriA binding, biotinylated peptide | hit rate 0.6% among 430,000; in the data active = inhibition mostly above about 37%, no sharp cut-off; inactive = mostly below about 20%
Autofluor counter: compound fluorescence in toxin protease inhibitor counterscreen. AID 624483. hit rate 3.1% among 360,000. compound autofluorescence counterscreen, microsphere flow cytometry; active compounds read high. fluorescence intensity (test concentration not listed); in the data active = fluorescence intensity above about 16000; inconclusive = no clear call, values can overlap the other calls
Of the large screens only hits and unclear results are named; the others gave an inactive call; ! = repeats disagree. In the library only some 3.3% were active in any assay of this set; here they are far more common. Rule as the data show it, unless noted: active = inhibition above about 30%; inconclusive = no clear call, values can overlap the other calls; inactive = below that.

O=C(CCn1c(SCC(=O)NCc2ccco2)nc2ccccc2c1=O)NCCc1ccccc1	BoNT-A LC inh2 inconclusive, Autofluor counter 22374
CCCOc1ccc(/C=c2\sc3nc(-c4ccco4)nn3c2=O)cc1OCC	MazEF act 218 (no result: SSB-PriA inh)
Cc1cc(C=NNC(=O)c2ccsc2)c(C)n1-c1cnccn1	none (no result: Anthrax LF inh2, BoNT F protease, MazEF act, BoNT-A LC inh2, Autofluor counter)
COc1cccc(OC)c1C(=O)Nn1c(C2CCC2)nc2ccccc2c1=O	BoNT-A LC inh2 inconclusive, Autofluor counter 19169
COc1ccccc1C(=O)COC(=O)CCCN=C1NS(=O)(=O)c2ccccc21	BoNT F protease inconclusive
CC(=O)Nc1ccc(S(=O)(=O)N(CC(=O)O)Cc2ccccc2)cc1	none
CS(=O)(=O)c1ccc(CC(=O)Nc2nnc(-c3ccc4c(c3)OCCO4)o2)cc1	none (no result: Anthrax LF inh2, BoNT F protease, MazEF act, BoNT-A LC inh2, Autofluor counter)
CC1=C(C(=O)Nc2ccccc2)C(c2cccc([N+](=O)[O-])c2)Nc2nc3ccccc3n21 (configuration not stated)	Autofluor counter 23880
CC(=NCCCn1ccnc1)c1c(O)n(Cc2ccccc2)c(=O)[nH]c1=O	Autofluor counter 20727
c1csc(-c2nc3ccccn3c2NC2CCCCC2)c1	none
CCc1ccc(S(=O)(=O)NCc2ccccc2-c2ccsc2)s1	none (no result: Anthrax LF inh2, BoNT F protease, MazEF act, BoNT-A LC inh2, Autofluor counter)
O=C([C@@H]1COc2ccccc2O1)N1CCN(Cc2nncn2-c2ccccc2F)CC1	none (no result: Anthrax LF inh2, BoNT F protease, MazEF act, BoNT-A LC inh2, Autofluor counter)
Cc1c(-n2cc(C(=O)c3cc(Br)ccc3O)cc(C#N)c2=O)c(=O)n(-c2ccccc2)n1C	none
O=C(Nc1cccc(C(F)(F)F)c1)c1cc(-c2ccco2)on1	none
CC(C)(C)NC(=O)C(c1ccccc1)N(C(=O)c1ccco1)C1CC1 (configuration not stated)	BoNT-A LC inh2 inconclusive, Autofluor counter 21553
CC(=NC1CC1)C1=C(O)c2ccccc2C1=O	BoNT-A LC inh2 inconclusive, Autofluor counter 22929
CCC(=O)Nc1ccc(SCC(=O)Nc2ccc3c(c2)OCCO3)nn1	none (no result: Anthrax LF inh2, BoNT F protease, MazEF act, BoNT-A LC inh2, Autofluor counter)
CCCSc1nc(NCc2ccco2)c2c3c(sc2n1)COC(C)(C)C3	Autofluor counter 17467
Cc1ccc([N+](=O)[O-])cc1N=C(c1ccc([N+](=O)[O-])cc1)N1CCOCC1	none
CSCCC(NC(=O)C1CC1)c1nc2ccccc2[nH]1 (configuration not stated)	Autofluor counter 20590
O=C(NCc1cccs1)c1cc2c(OCc3ccccc3)cccc2[nH]1	none (no result: Anthrax LF inh2, BoNT F protease, MazEF act, BoNT-A LC inh2, Autofluor counter)
Cc1ccccc1SCC(=O)NC1CCOC1=O (configuration not stated)	Autofluor counter 22927
COc1ccc(-c2nnc(N)s2)cc1	Autofluor counter 23923
CC(OC(=O)CNC(=O)C12CC3CC(CC(C3)C1)C2)C(=O)Nc1ncc(Cl)cc1Cl (configuration not stated)	Autofluor counter 18610
CCOC(=O)c1ccc(N2C(=O)CC(N3CCCC(C)C3)C2=O)cc1 (configuration not stated)	Autofluor counter 25079
O=C1CN(C(=O)COC(=O)Cc2ccsc2)c2ccccc2N1	BoNT-A LC inh2 inconclusive, Autofluor counter 23072
CC(C)(C)C(=O)C=c1sc(=Cc2ccc(-c3ccc([N+](=O)[O-])cc3)o2)c(=O)n1CC(=O)NC(N)=O	none (no result: Anthrax LF inh2, BoNT F protease, MazEF act, BoNT-A LC inh2, Autofluor counter)
COc1ccc(N2CCN(c3ncnc4scc(-c5ccccc5)c34)CC2)cc1	SSB-PriA inh 46.1
CCCOc1ccc(-c2nc(C#N)c(N3CCC(C(N)=O)CC3)o2)cc1	Autofluor counter 19961
CSc1ccccc1C(=O)NCc1ccnc(-c2ccsc2)c1	none (no result: Anthrax LF inh2, BoNT F protease, MazEF act, BoNT-A LC inh2, Autofluor counter)
O=[N+]([O-])c1ccc(N2CCN(CCO)CC2)c2ncccc12	none
CCn1c(SCC(=O)Nc2ccc(F)cc2F)nc2c(c1=O)S[C@@H](C)C2	none (no result: Anthrax LF inh2, BoNT F protease, MazEF act, BoNT-A LC inh2, Autofluor counter)
Cc1nn(CCCC(=O)Nc2cc(Oc3ccc(F)cc3)cc([N+](=O)[O-])c2)c(C)c1[N+](=O)[O-]	none
COc1ccc(C(=O)c2ccccc2)c(O)c1	Autofluor counter 23016
COc1cccc2sc(=NC(=S)NC(=O)c3ccc(C(=O)c4ccccc4)cc3)n(C)c12	none (no result: Anthrax LF inh2, BoNT F protease, MazEF act, BoNT-A LC inh2, Autofluor counter)
O=C(NCc1ccc(F)cc1)c1cccc2c1C(=O)c1ccc(N3CCC(Cc4ccccc4)CC3)cc1S2(=O)=O	Anthrax LF inh2 33.1
CC(=O)Nc1ccc(S(=O)(=O)N2CCCC2C(=O)Nc2ccc3c(c2)OCCO3)cc1 (configuration not stated)	none
COc1ccc(Nc2c3ccccc3nc3ccccc23)cc1	none
O=c1c(Cl)c(NCCCO)cnn1-c1nc2ccccc2[nH]1	none
COC(=O)Nc1ccc(NC(C)=O)cc1	Autofluor counter 23186
CCCC1=C(C(=O)OCC)C(c2cccs2)C(C#N)=C(N)O1 (configuration not stated)	Autofluor counter 22890
CCN(CC)c1ccc(NC(=O)Nc2cccc(C(C)=O)c2)cc1	Autofluor counter 19762
CCCCS(=O)(=O)N1CCC(c2nnc(CC)s2)CC1	none (no result: Anthrax LF inh2, BoNT F protease, MazEF act, BoNT-A LC inh2, Autofluor counter)
COc1cccc(C(=O)Oc2ccc(C=NNc3ccc(C(=O)O)cc3)cc2OC)c1	none (no result: Anthrax LF inh2, BoNT F protease, MazEF act, BoNT-A LC inh2, Autofluor counter)
N#CC1=C(N)N2C(=C(C#N)C13CCCCC3)SC1CCCCC12O (configuration not stated)	Autofluor counter 22232
O=C(Nc1nc(CC(=O)N2CCN(c3ncccn3)CC2)cs1)c1ccc[nH]c1=O	none (no result: Anthrax LF inh2, BoNT F protease, MazEF act, BoNT-A LC inh2, Autofluor counter)
CC(=NCCN1CCCCC1)c1c(O)n(Cc2ccccc2)c(=O)[nH]c1=O	Autofluor counter 23910
CN(Cc1nc2ccccc2n1C)C(=O)c1cccs1	Autofluor counter 22484
Cc1cc(=O)[nH]c(SCC(=O)N2CCc3ccccc3C2)n1	Autofluor counter 20691
Cc1ccc2c(c1)N(C(C)C(=O)N1CCC3(CC1)OCCO3)C(=O)CO2 (configuration not stated)	none
CC(C)n1c(SCC(=O)N2CCCC2)nc2c1c(=O)n(C)c(=O)n2C	none
CCn1c(SCC(=O)N2CCCc3ccccc32)nc2c1c(=O)n(C)c(=O)n2C	BoNT-A LC inh2 inconclusive, Autofluor counter 22886
CCC1(C)Cc2c(sc3c2c2ncnn2c2nnc(SCC(=O)NCc4ccco4)n32)CO1 (configuration not stated)	none
COC(=O)C1CCN(c2c([N+](=O)[O-])cc(C(F)(F)F)cc2[N+](=O)[O-])CC1	SSB-PriA inh 59
CC(Oc1ccccc1)c1ccnc2nc(/N=C/N(C)C)nn12 (configuration not stated)	BoNT-A LC inh2 inconclusive, Autofluor counter 21790 (no result: SSB-PriA inh)
COc1ccc(CNc2nc3nc(C)cc(C)n3n2)cc1	Autofluor counter 23427
O=C(CSC1=Nc2cccnc2Nc2ccccc21)Nc1ccc(F)cc1F	SSB-PriA inh 41 (no result: Anthrax LF inh2, BoNT F protease, MazEF act, BoNT-A LC inh2, Autofluor counter)
CCOC(=O)C1CCN(Cc2cnc(Oc3ccc(OC)cc3)s2)CC1	Autofluor counter 24024
Cc1ccc(S(=O)(=O)NCCC(=O)NCc2cccnc2)cc1	none
c1ccc(OCCCCSCc2nc3ccccc3[nH]2)cc1	none (no result: Anthrax LF inh2, BoNT F protease, MazEF act, BoNT-A LC inh2, Autofluor counter)
Cc1cccc(NC(=O)C(C)Sc2nc3ccccc3c(=O)n2CCCN2CCOCC2)c1 (configuration not stated)	Autofluor counter 18006
NNC(=O)c1nc(-c2ccccc2)n2c1CCCCC2	BoNT-A LC inh2 inconclusive, Autofluor counter 20671
COC(=O)c1ccccc1NC(=O)CSc1nnc(Cc2ccc(Cl)cc2)o1	Autofluor counter 19277
O=Cc1ccc(N2CCOCC2)s1	none (no result: Anthrax LF inh2, BoNT F protease, MazEF act, BoNT-A LC inh2, Autofluor counter)
